Hits are enriched below; roughly 1.3% of the tested compounds scored in any of these assays.
IDE act – IDE (human) activation, cell-based; HEK cells, FAbeta-B cleavage, fluorescence polarization; 0% vehicle, 100% cell-free pure enzyme wells; actives 0.073% (n = 340,000); AID 493087; activation, % at 5.96 µM; P14735;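 active means activation above the mean of all tested compounds plus 3 SD, set per screening campaign, cut at about 17% in these data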
PKA-R1A activ – activators of PKA-R1A complex; P00514+P68181; PKA-R1A dissociation, Cy5-IP20 fluorescence polarization; scaled: DMSO 0%, 113 µM cGMP 100%; activation, % at 11.4 µM; actives 0.083% (n = 340,000);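 active means percent activation above the mean of all tested compounds plus 3 SD, cut at about 19% in these data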;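 further: higher means more PKAc released from R1A so a rise in polarization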
IDE cell inh – cellular human IDE inhibition; P14735; HEK cells, FAbetaB cleavage, fluorescence polarization; inhibition, % at 5.59 µM; actives 0.41% (n = 320,000); AID 434962;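 active means percent inhibition above the average of all tested compounds plus 3 SD, set per screening campaign, cut at about 16% in these data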;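 further: IDE supplied by intact live HEK cells; FP after avidin binding of uncleaved biotin substrate so inhibition keeps polarization high; 0% = DMSO wells and 100% = 60 µM reference IDE inhibitor Ii1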
PKA-R2B activ – activates the human PKA-R2B holoenzyme complex | P22694+P31323 | PKA-R2B holoenzyme dissociation, Cy5-IP20 fluorescence polarization; R2B truncated from residue 108, S112A mutant; 0% DMSO only, 100% 113 µM cGMP | activation, % at 11.4 µM | actives 0.079% (n = 340,000);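 active means activation above a cutoff set at the mean over all compounds plus 3 SD, cut at about 18% in these data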;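 further: higher means more holoenzyme dissociation and a rise in polarization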
E coli Lon inh – inhibitors of E. coli Lon protease | actives 0.42% (n = 360,000) | purified E. coli Lon protease, fluorescence polarization | P0A9M0 | inhibition, % at 7.94 µM; in the data active means inhibition above about 13%, passing the limit was not always enough;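 further: 0% = enzyme with probe and DMSO and 100% = no enzyme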
Target sequence (P0A9M0 whole entry, looked up): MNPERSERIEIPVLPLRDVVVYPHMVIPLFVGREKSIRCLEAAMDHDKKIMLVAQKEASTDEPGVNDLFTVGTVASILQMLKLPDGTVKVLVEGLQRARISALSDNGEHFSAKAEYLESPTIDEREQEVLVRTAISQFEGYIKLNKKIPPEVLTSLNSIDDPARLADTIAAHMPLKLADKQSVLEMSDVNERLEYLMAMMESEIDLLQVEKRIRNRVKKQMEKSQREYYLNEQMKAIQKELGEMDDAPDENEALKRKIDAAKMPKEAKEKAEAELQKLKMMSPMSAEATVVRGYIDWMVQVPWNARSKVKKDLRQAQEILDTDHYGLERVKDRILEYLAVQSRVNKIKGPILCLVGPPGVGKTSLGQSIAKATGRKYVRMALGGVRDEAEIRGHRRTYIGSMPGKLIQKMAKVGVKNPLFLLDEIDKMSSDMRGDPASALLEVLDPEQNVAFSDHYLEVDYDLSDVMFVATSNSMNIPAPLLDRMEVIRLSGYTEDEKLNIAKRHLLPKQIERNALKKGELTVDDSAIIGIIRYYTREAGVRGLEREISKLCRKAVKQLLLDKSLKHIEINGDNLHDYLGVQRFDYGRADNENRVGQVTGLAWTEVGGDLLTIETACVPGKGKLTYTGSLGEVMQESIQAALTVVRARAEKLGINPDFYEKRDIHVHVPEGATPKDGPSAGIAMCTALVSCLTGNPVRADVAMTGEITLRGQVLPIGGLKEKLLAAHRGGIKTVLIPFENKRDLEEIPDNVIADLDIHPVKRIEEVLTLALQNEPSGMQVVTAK
Rin1 Abl inh – inhibitors of human Rin1-Abl protein interaction. P00519+Q13671. TR-FRET Rin1/Abl binding, biochemical. inhibition, % at 7.35 µM. actives 0.4% (n = 360,000). AID 588664; in the data active means inhibition above about 5%, passing the limit was not always enough
R1A FP artifact – fluorescence polarization artifact in PKA-R1A activator counter-screen; actives 7% (n = 280); activation, % at 11.4 µM; Cy5-IP20 peptide alone, fluorescence polarization artifact counterscreen; shares compounds with PKA-R1A activ;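 active means mean activation over triplicate runs exceeds the adjusted cutoff derived for the parent primary screen, cut at about 19% in these data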;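 further: no PKA protein present so any polarization rise reflects compound interference; 0% = tracer peptide mix alone and 100% = mix with added PKA catalytic subunit; higher means stronger polarization artifact and likely false positive in parent screen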
PKA-R1A act conf – confirmation of PKA-R1A complex activators | actives 9% (n = 280) | Cy5-IP20 fluorescence polarization, PKA-R1A holoenzyme dissociation | activation, % at 11.4 µM | shares compounds with PKA-R1A activ;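 active means mean activation over replicate wells exceeds the adjusted hit threshold taken from the earlier primary screen, cut at about 20% in these data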;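 further: 0% = holoenzyme mix with DMSO only and 100% = cGMP-activated control wells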
Rin1 Abl conf – confirmation of inhibitors of human Rin1-Abl interaction. TR-FRET Rin1-Abl binding, purified proteins. actives 49% (n = 1,300). inhibition, % at 7.35 µM. shares compounds with Rin1 Abl inh
GFP quench-1 – counter-screen for Rin1-Abl inhibitors: GFP fluorescence quenchers; shares compounds with Rin1 Abl inh; actives 8.5% (n = 1,300); inhibition, % at 6.75 µM; inhibitors/quenchers counterscreen;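 further: ABL1-eGFP fusion protein alone without its partner RIN1-SBP; 0% = protein with vehicle and 100% = wells lacking protein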
GFP quench dose – counter-screen for Rin1-Abl inhibitors: GFP quenchers, dose response; GFP fluorescence interference/quenching counterscreen; AID 602182; shares compounds with Rin1 Abl inh; 230 tested, under 10 active; IC50, µM; call rule not given here;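 further: ABL1-eGFP fusion protein alone without its RIN1 binding partner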
GFP quench-2 – quenches GFP fluorescence in Rin1-Abl counterscreen | 25 tested, under 10 active | IC50, µM | GFP fluorescence quenching counterscreen, biochemical | shares compounds with Rin1 Abl inh; call rule not given here
* marks the source's active call; other numbers are inactive results; · = not tested or not shown. Unless noted, no stated cut-off is given here; in the data, active means inhibition above about 6.5%; inactive means the rest.

SMILES	IDE act	PKA-R1A activ	IDE cell inh	PKA-R2B activ	E coli Lon inh	Rin1 Abl inh	Rin1 Abl conf	GFP quench-1	others
CC(C)(C)n1nnnc1C(CCc1ccccc1)N1CCC(n2c(=O)[nH]c3ccccc32)CC1 (configuration not stated)	·	·	·	·	2	17*	11*	-1
CC(=O)Nc1ccc(S(=O)(=O)N2Cc3ccccc3-n3nncc3C2)cc1	·	-7	·	-8	-3	1	·	·
CCCOC(=O)c1ccc(-[n+]2c(-c3ccccc3)cc(-c3ccccc3)cc2-c2ccccc2)cc1	4	9	7	-8	1	0	·	·
CSCCC(c1nnnn1C1CCCC1)N1CCC(n2c(=O)[nH]c3ccccc32)CC1 (configuration not stated)	·	·	·	·	-9	19*	20*	-2	GFP quench dose=>68
CCOC(=O)N1CCC(NC(=O)CCc2nc(C3=CCN(C)CC3)no2)CC1	-5	8	1	3	-7	70*	50*	0	GFP quench dose=>68;GFP quench-2=>68
Cc1ccc2c(c1)=NC(=O)/C(=C/c1c(O)[nH]c(=O)[nH]c1=O)C=2	0	-2	4	-1	6	-1	·	·
O=c1[nH]c2ccccc2n1C1CCN(C(CCc2ccccc2)c2nnnn2C2CCCCC2)CC1 (configuration not stated)	·	·	·	·	-3	27*	14*	0
NC(=O)c1cn(C2CCCCC2)c2ccccc2c1=O	-3	6	4	7	-7	10*	11*	0
CCOC(=O)c1ccccc1NC(=O)c1c(O)[nH]c(=S)[nH]c1=O	-6	19*	2	1	2	2	·	·	R1A FP artifact=1;PKA-R1A act conf=1
Oc1ccc(C[C@H]2NCCc3cc(O)c(O)cc32)cc1O	-5	-4	·	-1	5	62*	70*	4	GFP quench dose=>68
COC(=O)C1=C(c2c(C)noc2C)C[C@@H]2CC[C@H]1N2C(=O)NC(C)C	5	4	-5	-5	12	0	·	·
CCOc1ccc(N2C(=O)NC(=O)/C(=C\c3ccc(N4CCCCC4)o3)C2=O)cc1	-21	-12	10	-1	-192	-9	·	·
NC(=O)C1(N2CCCCC2)CCN(Cc2ccccc2)CC1	2	-8	8	2	-12	7.9*	0	0
N#CC1c2ccccc2-n2nncc2CN1S(=O)(=O)c1ccccc1 (configuration not stated)	-13	-8	·	-15	-1	10*	3	0
CCCC(C)C(=O)NC1CCSC1=O (configuration not stated)	6	0	6	-8	11	4.9*	0	-1
O=c1[nH]c(=O)n(-c2ccc(Br)cc2)c(O)c1C=NC(CO)(CO)CO	·	·	5	·	-11	6.0*	-1	-1
O=c1[nH]c2ccccc2n1C1CCN(C(c2nnnn2C2CCCC2)C2CC2)CC1 (configuration not stated)	·	·	·	·	-12	31*	23*	0	GFP quench dose=>68
COC(=O)C1=C(c2c(C)noc2C)C[C@@H]2CC[C@H]1N2C(=O)N1CCCC1	-2	20*	5	-7	0	-1	·	·	R1A FP artifact=3;PKA-R1A act conf=3
Cc1ccc2c(c1)N(N=O)CCC2	7	-5	3	-6	10	0	·	·
COc1ccc(OC(=O)N(C)C[C@@H]2OCc3cnnn3CCCC(=O)N([C@@H](C)CO)C[C@H]2C)cc1	·	-6	·	-16	3	-1	·	·
COc1ccc(CC2C(=O)NC(=O)N(c3ccccc3)C2=O)c(OC)c1 (configuration not stated)	-2	-13	-2	-2	-4	1	·	·
CN(C)C1C(=O)C(C(N)=O)=C(O)C2(O)C(=O)C3=C(O)c4c(O)cccc4C(C)(O)C3C(O)C12 (configuration not stated)	5	-6	0	-3	3	25*	3	2
O=C1NC(=S)N(c2ccc(F)cc2)C(=O)/C1=C\c1ccoc1	-2	1	·	7	-214	3	·	·
CN1/C(=C\C=Nc2ccccc2)C(C)(C)c2ccccc21	1	-7	-3	-10	-10	1	·	·
Clc1ccc2c(c1)C(OC1CN3CCC1CC3)c1ccccc1CS2 (configuration not stated)	-3	3	8	-5	-4	9.7*	3	0
SMILES	IDE act	PKA-R1A activ	IDE cell inh	PKA-R2B activ	E coli Lon inh	Rin1 Abl inh	Rin1 Abl conf	GFP quench-1	others
O=c1[nH]c2ccccc2n1C1CCN(C(c2nnnn2C2CCCCC2)C2CC2)CC1 (configuration not stated)	·	·	·	·	-14	74*	74*	-1	GFP quench dose=>68
CCN(CC)S(=O)(=O)c1ccc(C)c(NCC(=O)Nc2ccc(C#N)c(Cl)c2)c1	3	-4	1	-1	-1	3	·	·
Nc1c(C(=O)NC2CCCC2)c2nc3ccccc3nc2n1CC1CCCO1 (configuration not stated)	2	1	1	1	-7	19*	1	1
COc1ccc2[nH]c(C)c(CCNCc3cn(C)c4ccccc34)c2c1	-2	-6	-1	2	-2	1	·	·
Nc1c(C(=O)NCC2CCCO2)c2nc3ccccc3nc2n1Cc1ccco1 (configuration not stated)	-16	-9	3	-8	-41	-2	·	·
O=c1c2ccccc2nc(/C=C/c2ccccn2)n1-c1ccccc1	0	-8	-1	8	-6	0	·	·
COc1ccc(Cn2c(N)c(C(=O)NCc3ccco3)c3nc4ccccc4nc32)cc1OC	-3	-3	0	-16	-29	15*	-4	0

Source: PubChem BioAssay
